Sampled rows, rich in hits. Any-hit rate of the full collection: about 20%.
Pf growth 96h: P. falciparum growth inhibition at 96 hours; AID 504834; P. falciparum luciferase reporter growth, 96 h; 6.9% of 320,000 active; Potency, µM (highest dose often 28.7 µM), without a hit: at the top dose activity change, negative = inhibition, most hits filed as inhibitors; note: potency is the fitted concentration of half-maximal effect; % is set by controls: 0 for no effect and ±100 for the full control effect
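Plates of compound plus infected erythrocytes (2% hematocrit, 0.05% parasitemia final) incubate 96 hours, 37 C, 5% CO2. Detection reagent added; reduced luminescence from the parasites' luciferase reporter flags inhibition.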
CHX counter: counter-screen hit for Shiga toxin inhibitors, cycloheximide | cell reporter, cycloheximide protein synthesis inhibition counterscreen | max response, % | 12% of 300,000 active | AID 2314; in the data active = max response mostly above about 13%, no sharp cut-off; inactive = mostly below about 14%; note: read at 38.3 µM for the half of the compounds with a filed dose; 0% is about no effect
Pf growth 48h: inhibits P. falciparum growth in the first generation, 48 h | 5.9% of 310,000 active | Potency, µM (highest dose often 28.7 µM), for inactives: at the top dose activity change, negative = inhibition, actives largely listed as inhibitors | P. falciparum luciferase growth in erythrocytes, 48 h; note: potency is the fitted concentration of half-maximal effect; % is set by controls: 0 for no effect and ±100 for the full control effect
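Luciferase-expressing P. falciparum in infected erythrocytes (2% hematocrit, 0.1% parasitemia final) in RPMI 1640/0.5% Albumax were exposed to compound for 48 hours at 37 C, 5% CO2; growth read as luminescence.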
HCMV antiviral: human cytomegalovirus inhibition. HFF cells, HCMV-luciferase reporter, 72 h; active compounds read low. activity change, negative = inhibition, % at 57.5 µM. 4.5% of 410,000 active; in the data active = activity change below about -60%; inconclusive = no clear call, values can overlap the other calls; inactive = above about -39%; note: % is set by controls: 0 for no effect and ±100 for the full control effect
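Luciferase read-out from HCMV-luciferase-infected HFFs (MOI 1 PFU/cell) 72 h post infection at 37C; compounds added after 16 h cell attachment; activity normalized between buffer-only basal and Salinomycin (10uM) inhibitor controls.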
Shiga inhibitor: inhibitors of Shiga toxin in Vero cells; inhibition, % at 38.7 µM; AID 2315; 9.2% of 290,000 active; Vero cells, Shiga toxin protein synthesis inhibition reporter; in the data active = inhibition mostly above about 28%, no sharp cut-off; inactive = mostly below about 43%; note: 0% is about no effect
An asterisk follows results filed as active; ? = inconclusive; · = no result given; [ ] = dose if it differs, or a comment. Unless noted, calls come from the whole dose curve; as a rule, active = well fitted inhibition curve with a large enough effect; inconclusive = small, poorly fitted or top-dose-only effect, or another doubt; inactive = no such curve, though single readings can be large or run the other way.

SMILES	Pf growth 96h	CHX counter	Pf growth 48h	HCMV antiviral	Shiga inhibitor
CN/C=C1\C(=O)C(C)(C)Oc2ccc3ccc(=O)oc3c21	·	-3	-9%	47	-2
COc1cccc(-n2c(CN3CCOCC3)nc3ccc([N+](=O)[O-])cc3c2=O)c1	0%	-3	?	57	-4
CCCCN1CC(c2nc3ccccc3n2CCCCOc2cc(C)ccc2C)CC1=O (configuration not stated)	·	·	·	25	·
O=C(OCCN(C1=NS(=O)(=O)c2ccccc21)c1ccc(Cl)cc1)c1ccco1	?	-4	-2%	?	18
C=CC[N+]1(CC#Cc2ccccc2)CCCC1	20%	-4	?	-27	26
COC(=O)C1=C(c2ccc(F)cc2OCc2ccccc2)C[C@@H]2CC[C@H]1N2C(=O)NCc1ccc2c(c1)OCO2	?	·	2.9µM*	-26	·
O=C(/C=C/c1ccccc1Cl)Nc1ccccc1	73%	37*	228%	131	60*
Cc1ccccc1C1=NCC(=O)N(CC(=O)N2CCCCC2)c2sc(C)c(C)c21	13µM*	-2	?	-15	9
NC(=O)C1CC2(NC(=O)NC2=O)c2cc(F)ccc2O1 (configuration not stated)	-15%	·	-2%	·	·
CC1=Nc2cc(C(=O)NCC3CCCO3)ccc2Sc2ccc(C)cc21 (configuration not stated)	-5%	-2	?	-72*	-5
CCN1C(=S)SC(=O)C1=C1C=C(C)N(Cc2ccco2)C(C)=C1	-24%	55*	-7%	10	96*
COc1ccc(C2SCC(=O)N2c2ccc(OC)cc2)cc1 (configuration not stated)	374%	-2	3%	6	15
Cc1ccc2c(CNCCc3ccccc3)c(C(=O)O)n(Cc3ccccc3C)c2c1	·	·	·	27	·
CCc1ccc(NC(=O)CCc2nnc3ccc(N4CCCC4)nn23)cc1	-22%	-9	-15%	-11	3
CC(Oc1ccc(F)cc1)C(=O)NN (configuration not stated)	4%	3	-5%	34	-7
CCCCNC(=O)C1Cc2cc(S(=O)(=O)N3CCCC3)ccc2N1C(C)=O (configuration not stated)	?	-9	13%	?	-6
Cc1cc(N2CCN(c3cccc(C)c3C)CC2)nc(-c2ccccc2)n1	1%	-3	?	-32	12
COc1cccc(NC(=O)c2cc(=O)c3ccccc3o2)c1	76%	19*	66%	1	47*
COc1ccc(CC(=O)OCC(=O)Nc2ccc3[nH]c(=O)[nH]c3c2)cc1OC	·	·	·	-6	·
O=c1c2cc([N+](=O)[O-])ccc2nc(CN2CCN(c3ccccn3)CC2)n1-c1ccccc1F	13µM*	-8	64%	-20	-1
COc1c(N2CCN(C(=S)NCc3ccccc3)C(C)C2)c(F)cc2c(=O)c(C(=O)O)cn(C3CC3)c12 (configuration not stated)	2.9µM*	-4	9.3µM*	-67*	-15
CCCOc1ccc(C(=O)Nc2ccc(Cl)cn2)cc1	40%	30*	·	-6	77*
CC(=O)c1cccc(NC(=O)C2CCCN(S(=O)(=O)c3ccc(F)cc3)C2)c1 (configuration not stated)	·	-2	-10%	-19	-4
COc1ccc(C2CC(c3cccc(Cl)c3)n3nc(N)nc3N2)cc1 (configuration not stated)	9.3µM*	-2	10%	-23	-6
CC1CCc2cc(F)ccc2N1C(=O)CSc1nnc2c(n1)[nH]c1ccc(F)cc12 (configuration not stated)	?	3	1µM*	?	-2
SMILES	Pf growth 96h	CHX counter	Pf growth 48h	HCMV antiviral	Shiga inhibitor
COc1ccc(-c2c(C)[nH]n3c(=O)c(Cc4ccccc4)c(C)nc23)cc1	49%	1	?	-88*	8
CCOC(=O)c1c(/N=C/N(C)C)sc(C)c1C	3%	6	-18%	52	-5
CC(=C/c1ccccc1)/C=N/NC(=O)CSc1nc(C)cc(C)n1	2%	10	8%	-38	-13
Cc1cccc(CN2C(=O)N/C(=C/c3cc(C)n(-c4cc(C)ccn4)c3C)C2=O)c1	·	-4	12µM*	·	-10
CCCCN(C(=O)c1ccc(N2C(=O)c3ccccc3C2=O)cc1)c1c(N)n(CC(C)C)c(=O)[nH]c1=O	15%	·	39%	-22	·
COc1cc2ccnc(Cc3cccc(OC)c3OC)c2cc1OC	46%	1	-12%	-72*	-18
COc1ccccc1-n1c(/C=C/c2ccccc2)nc2ccccc2c1=O	·	·	·	18	·
CO[C@]1(NC(=O)CSCC#N)C(=O)N2C(C(=O)O)=C(CSc3nnnn3C)CS[C@H]21	-15%	·	5%	·	·
O=C(OCc1ccccc1Cl)c1ccc(-c2nnn(Cc3ccccc3)n2)cc1	·	·	·	-13	·
COc1ccc(-c2cc(C(=O)Nc3c(C(=O)c4ccc(Cl)cc4)oc4ccccc34)no2)cc1	·	·	·	6	·
COc1ccc(C2=C(C)C(=O)N(Cc3ccc(C(=O)Nc4ccc(F)cc4C)cc3)S2(=O)=O)cc1	·	·	·	-63*	·
Cc1ccc(S(=O)(=O)NC(C(=O)N2CCOCCOCCOCC2)C(C)C)cc1 (configuration not stated)	8%	17	34%	24	3
Cc1ccc(C(=O)OCC(=O)NN2C(=O)NC3(CCC(C)CC3)C2=O)cc1 (configuration not stated)	18%	·	?	11	·
CC(C)NC(=O)C1CCN(C2CCN(C(=O)Cc3ccc4c(c3)OCO4)CC2)CC1	7%	-2	29%	-11	12
COc1ccc2[nH]c(=O)c(C(c3nnnn3C(C)(C)C)N(Cc3ccco3)CC3CCCO3)cc2c1 (configuration not stated)	5.9µM*	8	9.3µM*	-31	-9
CC(C)C[C@H](NC(=O)c1nc[nH]c1C(=O)NC1CCNCC1)C(=O)OCc1ccccc1	-38%	·	?	2	·
O=C(Nc1cccc(-c2nc3ncccc3o2)c1)c1sc2cc(Cl)ccc2c1Cl	78%	20	45%	20	44*
COc1ccc(C2SCC(=O)Nc3c2c(C)nn3C2CCOC(C)(C)C2)cc1 (configuration not stated)	6%	7	-6%	-17	-14
Cc1ccc(Cl)cc1NC(=S)NN	?	-4	?	72	11
CC(C)CCNC(=O)CCC(=O)NNc1nc2ccccc2c2nc(-c3ccccc3)nn12	10µM*	5	15%	19	-3
NNC(=O)c1oc2nc(-c3cccs3)cc(-c3ccco3)c2c1N	?	-4	?	?	-8
O=C(CCS(=O)(=O)c1ccccc1)NNC(=O)COc1ccc(F)cc1	·	·	·	-16	·
CSc1ccccc1NC(=O)C1(C)CCN1C(=O)Cc1ccc(-c2ccccc2)cc1 (configuration not stated)	·	·	·	-62*	·
O=C(O)/C=C/c1cn(-c2ccccc2)nc1-c1cccc([N+](=O)[O-])c1	-13%	-2	-16%	-19	-10
O=C(Nc1cccc(S(=O)(=O)N2CCOCC2)c1)C1=NN(c2ccccc2)C(=O)CC1	-23%	-5	?	23	-15
CN(C)c1ccc(/C=C/c2nc(-c3ccccc3O)n(-c3ccccc3)n2)cc1	·	·	·	-11	·
COc1ccc(OCC(=O)Nc2nc3cc4c(cc3s2)OCCO4)cc1	·	·	·	23	·
O=C(O)c1cccc(NS(=O)(=O)c2ccc3c(c2)C(=O)c2ccccc2C3=O)c1	-18%	16*	24%	?	20
Cc1ccc(-c2cc(-c3ccccc3)nc(NN)n2)cc1	49%	-2	?	27	-3

Source: PubChem
